Experiment [1] in a line: inhibitors of TNFa-induced NFkB p65 translocation, primary screen, imaging, HUVEC, MLSMR starter and 10KST1 sets (AID 438;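 active means inhibition above 20% together with a positive visual image hit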;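 further: compound added about 3h40 before a 20 min TNFalpha stimulation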;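 on inhibition: signal is the nuclear over cytoplasmic p65 intensity ratio per well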). The following applies: HUVEC TNFa-induced p65 nuclear translocation; cell count: measured here: nuclei count (cytotoxicity indicator), at 2.08 µM; inhibition: at 2 µM, stronger effect = higher value, 0% TNFa-plus-vehicle, 100% no-TNFa wells.
Experiment [2] is described as follows: inhibitors of mutant huntingtin aggregation, primary screen, imaging, exon1htt(103Q)mCFP cells, high-content imaging (AID 483;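 active means visual image review flags a hit and inhibition of aggregation exceeds 20%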;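 further: compound exposure lasted 3 days before fixation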;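 on nuclei count: percent of the per-plate median nuclei count of sample wells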). The conditions noted are these: exon1htt(103Q)mCFP cell line, aggregate imaging, at 2 µM; inhibition of aggregation: stronger effect = higher value; nuclei count: measured here: cell count, toxicity.
A short description of experiment [3]: inhibitors of E-selectin induction by TNFa, primary screen, imaging, HUVEC, immunofluorescence, MLSMR starter and 10KST1 sets (AID 487;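 active means visually confirmed hit in the image check and inhibition above 20%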;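 on inhibition: signal is fraction of cell area covered by stained E-selectin grains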;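 on nuclei count: 100% = median nuclei count of all wells on the same plate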). The conditions noted are these: HUVEC TNFalpha-induced E-selectin immunofluorescence imaging, at 2 µM; inhibition: stronger effect = higher value; nuclei count: measured here: cell number, toxicity.
The target of experiment [4] is Voltage-gated potassium channel subunit beta-2 (Rattus norvegicus) (UniProt P62483). The experiment can be described thus: KvBeta enzyme negative modulators, primary screen, biochemical, NADPH fluorescence (AID 622;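 active means fluorescence slope higher than the sample average by over 3 SD, cut at about -0.22 in these data, passing the limit was not always enough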;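 further: slope of raw intensity against log time taken from 70 to 1610 s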). The following applies: recombinant KvBeta, 4-cyanobenzaldehyde reduction, at 10 µM, stronger effect = higher value.
Chain of Voltage-gated potassium channel subunit beta-2 (Rattus norvegicus) (P62483 whole entry, looked up): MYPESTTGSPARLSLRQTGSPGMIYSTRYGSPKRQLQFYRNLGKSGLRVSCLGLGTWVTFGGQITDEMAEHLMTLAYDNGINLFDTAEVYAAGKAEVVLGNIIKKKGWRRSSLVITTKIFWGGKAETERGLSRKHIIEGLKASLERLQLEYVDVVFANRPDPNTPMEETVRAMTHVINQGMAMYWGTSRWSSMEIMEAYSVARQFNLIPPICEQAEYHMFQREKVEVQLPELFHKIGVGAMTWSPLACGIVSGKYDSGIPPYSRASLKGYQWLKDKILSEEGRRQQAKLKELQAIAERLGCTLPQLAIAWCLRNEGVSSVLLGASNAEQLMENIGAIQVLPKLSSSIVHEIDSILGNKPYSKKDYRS
The target is the same in experiment [5]. The experiment can be described thus: KvBeta positive modulators, primary screen, biochemical, NADPH fluorescence (AID 623;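 active means NADPH fluorescence slope more negative than the mean of all samples by about 3 SD, 99.7% confidence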;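 further: fluorescence intensity change per second fitted from 20 to 320 s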). The conditions noted are these: Recombinant KvBeta, NADPH fluorescence decrease slope, 10 min; at 10 µM; stronger effect = lower value.
Experiment [6] has as its target Alpha-2C adrenergic receptor (Homo sapiens) (UniProt P18825). Kind of experiment: modulators of alpha2C/GIRK thallium flux, primary screen, cell-based, HEK293 alpha2C/GIRK1/2 (AID 624;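 active means fluorescence slope after compound addition differing from the mean of all screened samples at 99.7% confidence, in either direction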;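 further: slope of fluorescence ratio to pre-addition baseline per second over 15 to 24 s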). The conditions noted are these: thallium flux BTC fluorescence, at 10 µM, actives lie on both sides.
Experiment [7] in a line: inhibitors of Sendai virus-induced IRF3 signaling, primary screen, TLR/RLR signaling modifier project, cell-based, Sendai virus stimulus, luciferase, 10K MLSCN set (AID 602276).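 Further: firefly luciferase from ISG56 promoter only with Renilla not read in this screen; 0% = Sendai virus plus DMSO and 100% = medium plus DMSO without virus.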 The following applies: HEK293 RL24 IRF3 luciferase reporter, at 10 µM, stronger effect = higher value.
Experiment [8] is described as follows: inhibitors of poly I:C-induced TLR3 signaling, primary screen, cell-based, poly I:C stimulus, luciferase, 10K MLSCN set (AID 602277;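 active means inhibition of the reporter signal at or above 50%; inactive means inhibition below 50%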). The following applies: HEK293-TLR3 RL24 IRF3 luciferase reporter, at 10 µM, stronger effect = higher value. On the technique in general: Reporter assays use an easily measured gene product as a stand-in for the process of interest.

This note sets out measurements from PubChem BioAssay.

The source made the active and inactive calls.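 How the source made its calls, unless noted: active means inhibition at or above 50% at 10 µM; inactive means inhibition below 50%.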

One may read the inhibition as the drop in the measured response relative to a control, in per cent.

Chain of Alpha-2C adrenergic receptor (Homo sapiens) (P18825 whole entry, looked up): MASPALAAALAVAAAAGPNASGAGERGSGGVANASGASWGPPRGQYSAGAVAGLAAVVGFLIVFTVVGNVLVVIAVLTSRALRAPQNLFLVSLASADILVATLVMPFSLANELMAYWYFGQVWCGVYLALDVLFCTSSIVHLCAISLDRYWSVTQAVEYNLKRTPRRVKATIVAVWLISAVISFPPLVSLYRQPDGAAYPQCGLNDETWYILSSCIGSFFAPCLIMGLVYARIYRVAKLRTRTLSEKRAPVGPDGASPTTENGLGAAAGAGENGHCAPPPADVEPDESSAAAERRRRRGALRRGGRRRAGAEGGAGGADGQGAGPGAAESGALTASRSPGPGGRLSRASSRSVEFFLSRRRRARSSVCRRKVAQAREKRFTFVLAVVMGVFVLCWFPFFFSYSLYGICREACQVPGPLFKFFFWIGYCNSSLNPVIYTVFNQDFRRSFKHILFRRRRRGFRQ

As for `CC1CCC(C(=O)NC(C(=O)NCCN2CCC(C)CC2)C(C)C)CC1` (centres undefined), in experiment [1], the cell count came out at 256. Further, the inhibition in experiment [1] was -3.9% (inactive); in experiment [3] it was -24.9% (inactive); in experiment [7], 19.4% (inactive); in experiment [8] it was 25.4% (inactive). The inhibition of aggregation in experiment [2] is -5.5% (inactive). The nuclei count in experiment [2] worked out at 71.9%; in experiment [3], 101%. For the same molecule, in experiment [4], the fluorescence slope is -0.495 (inactive). In addition, the NADPH fluorescence slope in experiment [5] is 8.5e-05 (inactive). Also, in experiment [6], the slope was 0.00683 (inactive).

For `O=C(CCn1c(=S)[nH]c2ccccc2c1=O)NCC1CCCO1` (centres undefined), the cell count in experiment [1] is 491. In addition, the inhibition is 9.4% (inactive) in experiment [1], 8% (inactive) in experiment [3], 8.18% (inactive) in experiment [7] and 2.45% (inactive) in experiment [8]. Moreover, in experiment [2], the inhibition of aggregation is 6% (inactive). Moreover, the nuclei count in experiment [2] amounted to 99.2%; in experiment [3], 109%. Moreover, in experiment [4], the fluorescence slope is -0.622 (inactive). Moreover, the NADPH fluorescence slope in experiment [5] was -8.8e-06 (inactive). For the same molecule, the slope in experiment [6] is 0.0038 (inactive).

Take `CCOC(=O)N1CCN(C(=O)c2ccc3nc4ccsc4c(=O)n3c2)CC1`: in experiment [1], the cell count was determined as 542. The inhibition was 9.1% (inactive) in experiment [1], 12.9% (inactive) in experiment [3], 14.6% (inactive) in experiment [7] and 44.2% (inactive) in experiment [8]. The inhibition of aggregation in experiment [2] was -30.4% (inactive). Moreover, the nuclei count was found to be 65.4% in experiment [2] and 95.5% in experiment [3]. Also, in experiment [4], the fluorescence slope was -0.324 (inactive). In experiment [5], the NADPH fluorescence slope is -1.8e-05 (inactive). In addition, the slope in experiment [6] was 0.00717 (inactive).

In the case of `COc1ccc(N2CCN(CCCNC(=O)C3CCCN(S(=O)(=O)c4cnc[nH]4)C3)CC2)cc1` (centres undefined), the cell count in experiment [1] came out at 604. In addition, the inhibition in experiment [1] was 33.9% (active); in experiment [3], -87.7% (inactive); in experiment [7] it was -10.4% (inactive); in experiment [8] it was 17.4% (inactive). Also, the inhibition of aggregation in experiment [2] was -29.9% (inactive). Moreover, the nuclei count in experiment [2] is 89.3%; in experiment [3], 122%. In addition, the fluorescence slope in experiment [4] was -0.537 (inactive). For the same molecule, the NADPH fluorescence slope in experiment [5] is -5.9e-06 (inactive). Further, the slope in experiment [6] was 0.0058 (inactive).

Turning to `CC(=O)c1cccc(S(=O)(=O)NCC(c2ccco2)N2CCCCC2)c1` (centres undefined), in experiment [1], the cell count was 707. In addition, the inhibition in experiment [1] was -2% (inactive); in experiment [3], -140% (inactive); in experiment [7], 5.82% (inactive); in experiment [8], 6.55% (inactive). For the same molecule, the inhibition of aggregation in experiment [2] is -10% (inactive). Also, the nuclei count in experiment [2] was 107%; in experiment [3], 145%. The fluorescence slope in experiment [4] is -0.62 (inactive). Besides, in experiment [5], the NADPH fluorescence slope is -1.6e-05 (inactive). Besides, the slope in experiment [6] was 0.0049 (inactive).

In the case of `COc1ccc(-n2ncc3c(N4CCC(C)CC4)ncnc32)cc1`, the cell count in experiment [1] turned out to be 575. Moreover, the inhibition is -1.3% (inactive) in experiment [1], -10.8% (inactive) in experiment [3], 9.66% (inactive) in experiment [7] and -67.2% (inactive) in experiment [8]. The inhibition of aggregation in experiment [2] was 17.5% (inactive). In addition, the nuclei count in experiment [2] turned out to be 121%; in experiment [3] it was 110%. In addition, the fluorescence slope in experiment [4] was -0.572 (inactive). Also, in experiment [5], the NADPH fluorescence slope is -5e-05 (inactive). The slope in experiment [6] was 0.00789 (inactive).

Regarding `O=C(COC(=O)C12CC3CC(CC(O)(C3)C1)C2)N1CCN(S(=O)(=O)c2ccc(Cl)cc2)CC1`, the cell count in experiment [1] amounted to 371. Also, the inhibition in experiment [1] is 4.7% (inactive); in experiment [3], -72.7% (inactive); in experiment [7], 8.77% (inactive); in experiment [8], 18% (inactive). For the same molecule, the inhibition of aggregation in experiment [2] is 0.7% (inactive). The results for the nuclei count in experiment [2] and in experiment [3] were 95.7% and 97.2%, respectively. Besides, in experiment [4], the fluorescence slope was -0.33 (inactive). The NADPH fluorescence slope in experiment [5] was -1.9e-05 (inactive). Besides, the slope in experiment [6] is 0.00661 (inactive).

`Cc1ccccc1Nc1nc(N)nc(CSCc2c(C)noc2C)n1`: the cell count in experiment [1] worked out at 347. In addition, the inhibition in experiment [1] was -15.8% (inactive); in experiment [3], -16.2% (inactive); in experiment [7], -21.3% (inactive); in experiment [8], -33.2% (inactive). Also, in experiment [2], the inhibition of aggregation was -2.4% (inactive). Moreover, the nuclei count in experiment [2] stood at 93.8%; in experiment [3] it was 117%. Moreover, the fluorescence slope in experiment [4] is -0.361 (inactive). The NADPH fluorescence slope in experiment [5] is -5.1e-05 (inactive). For the same molecule, in experiment [6], the slope was 0.00597 (inactive).

`CCn1cc(C2Nc3ccccc3C(=O)N2O)c(C)n1` (centres undefined): the cell count in experiment [1] stood at 428. The inhibition in experiment [1] was 8.8% (inactive); in experiment [3], -66.4% (inactive); in experiment [7] it was -41.1% (inactive); in experiment [8] it was -70.4% (inactive). For the same molecule, the inhibition of aggregation in experiment [2] was -27.6% (inactive). In addition, the nuclei count in experiment [2] came out at 112%; in experiment [3], 104%. In experiment [4], the fluorescence slope is -0.301 (inactive). In experiment [5], the NADPH fluorescence slope was -4.1e-05 (inactive). Moreover, in experiment [6], the slope is 0.0057 (inactive).

In the case of `NC(=O)c1cccc(S(=O)(=O)N2CCCCC2)c1`, the cell count in experiment [1] was 417. For the same molecule, the inhibition in experiment [1] is 3% (inactive); in experiment [3] it was 47.1% (inactive); in experiment [7], 4.76% (inactive); in experiment [8], 31.6% (inactive). Besides, the inhibition of aggregation in experiment [2] is 15.9% (inactive). The nuclei count in experiment [2] is 105%; in experiment [3] it was 87.4%. Further, in experiment [4], the fluorescence slope is -0.473 (inactive). For the same molecule, the NADPH fluorescence slope in experiment [5] is -4.7e-05 (inactive). Also, the slope in experiment [6] was 0.006 (inactive).

As to `CC1=Nn2c(nnc2-c2ccccn2)SC1`, the cell count in experiment [1] is 378. Further, the inhibition in experiment [1] is 4.8% (inactive); in experiment [3] it was -158% (inactive); in experiment [7], 7.81% (inactive); in experiment [8], 11.5% (inactive). For the same molecule, in experiment [2], the inhibition of aggregation is -0.1% (inactive). Also, the results for the nuclei count in experiment [2] and in experiment [3] were 68.5% and 198%, respectively. The fluorescence slope in experiment [4] was -0.443 (inactive). For the same molecule, in experiment [5], the NADPH fluorescence slope is -4.3e-05 (inactive). For the same molecule, the slope in experiment [6] was 0.00557 (inactive).

For `CN1/C(=C\C(=O)Nc2cccnc2)c2ccccc2CC1(C)C`, in experiment [1], the cell count stood at 360. For the same molecule, the inhibition in experiment [1] was -5% (inactive); in experiment [3] it was -31.3% (inactive); in experiment [7] it was 18.7% (inactive); in experiment [8], 19.4% (inactive). Besides, the inhibition of aggregation in experiment [2] is -8.4% (inactive). Also, the values for the nuclei count in experiment [2] and in experiment [3] were 91.1% and 117%, respectively. The fluorescence slope in experiment [4] is -0.401 (inactive). Further, the NADPH fluorescence slope in experiment [5] is -4.2e-05 (inactive). In addition, the slope in experiment [6] is 0.00677 (inactive).

For `CC(C)n1c(CN2CCN(C)CC2)nc2c1c(=O)n(C)c(=O)n2C`, the cell count in experiment [1] came out at 600. For the same molecule, the inhibition in experiment [1] was -5.3% (inactive); in experiment [3] it was -24.8% (inactive); in experiment [7], 22.2% (inactive); in experiment [8], 22.9% (inactive). The inhibition of aggregation in experiment [2] is 0.5% (inactive). In addition, the nuclei count in experiment [2] was 103%; in experiment [3], 118%. In experiment [4], the fluorescence slope was -0.488 (inactive). Further, the NADPH fluorescence slope in experiment [5] is -4.5e-05 (inactive). In addition, the slope in experiment [6] was 0.00573 (inactive).

For the molecule `CCOc1ccc2nc(SCC(=O)N3CCCCCC3)c(C#N)cc2c1`, in experiment [1], the cell count is 611. Moreover, the inhibition is 9.1% (inactive) in experiment [1], -95.4% (inactive) in experiment [3], -1.31% (inactive) in experiment [7] and -24.8% (inactive) in experiment [8]. Besides, the inhibition of aggregation in experiment [2] is -7.9% (inactive). In addition, the values for the nuclei count in experiment [2] and in experiment [3] were 98.1% and 150%, respectively. The fluorescence slope in experiment [4] was -0.584 (inactive). Also, the NADPH fluorescence slope in experiment [5] was -3.2e-05 (inactive). Moreover, the slope in experiment [6] is 0.00304 (inactive).
